From PubChem BioAssay
Most compounds without a hit are left out; they make up all but 9.3% or so of the library.
M1 agonist = agonists of M1 muscarinic receptor; CHO-M1 cells, Fluo-4 calcium fluorescence, agonist mode; hits give high values; B-score at 10 µM; actives 3% (n = 64,000); AID 626;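 active = fluorescence rise, raw or as B-score row- and column-corrected plate score, outside the 99.7% band of its plate's samples, either direction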
Fluor 339 460 = intrinsic fluorescence of library compounds, ex339/em460 – biochemical, MLSMR library, data from DPM-DC assay, artefact control, profiling panel. actives 5.5% (n = 65,000). compound autofluorescence, ex339/em460 nm, NADH buffer; hits give high values; 1 = no-compound wells, NADH background. fluorescence fold increase at 10 µM;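 active = at 10 µM, mean starting fluorescence two-fold or more over control wells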;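 also: signal is the first read of a kinetic run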
A340 absorber = compound absorbs light at 340 nm. compound absorbance at 340 nm, fold over control. fold change at 10 µM. 65,000 tested, under 10 active;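 active = at 10 µM dose, initial 340 nm absorbance at least 2 fold that of control wells; inactive = change under 2 fold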;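 also: initial absorbance extrapolated from kinetic A340 decline of NADH oxidation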
M1 antagonist = blocks the rat M1 muscarinic receptor response to acetylcholine; actives 3.4% (n = 64,000); AID 628; B-score at 10 µM; CHO-M1 cells, Fluo-4 calcium, ACh EC80 antagonist mode; hits give low values; P08482;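 active = calcium fluorescence response, raw or row-and-column corrected B-score, differing from the plate sample mean either way at a set confidence level, mostly lower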
Target sequence (P08482 whole entry, looked up): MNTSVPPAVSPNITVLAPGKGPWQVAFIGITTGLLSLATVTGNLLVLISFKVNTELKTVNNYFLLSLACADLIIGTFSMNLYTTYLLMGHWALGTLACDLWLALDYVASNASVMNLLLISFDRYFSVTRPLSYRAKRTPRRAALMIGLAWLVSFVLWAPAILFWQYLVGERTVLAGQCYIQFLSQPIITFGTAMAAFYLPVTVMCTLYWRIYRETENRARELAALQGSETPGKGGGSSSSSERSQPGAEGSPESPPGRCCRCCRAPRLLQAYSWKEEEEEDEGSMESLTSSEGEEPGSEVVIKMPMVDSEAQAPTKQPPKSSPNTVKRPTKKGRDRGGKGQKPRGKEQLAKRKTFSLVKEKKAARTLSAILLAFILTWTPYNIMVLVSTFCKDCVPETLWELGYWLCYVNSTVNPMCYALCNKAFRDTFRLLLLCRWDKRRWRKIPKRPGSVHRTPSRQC
Htt clearance = mutant huntingtin protein clearance; actives 0.42% (n = 47,000); HeLa Exon1htt(103Q)mCFP, aggregate imaging; zero = plate's median compound well; inhibition, % at 1.5 µM; AID 853;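 active = inhibition of aggregate fluorescence above about 70%, also judged a hit by eye on the cell image, limit read from the data, passing the limit was not always enough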;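 also: cells exposed to compound for three days before fixation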
NADH enzymes = inhibition of NAD/NADH coupling enzymes, library profiling | coupled PK/LDH NADH assays, four targets | IC50, µM (highest dose often 10 µM), without a hit: top-dose inhibition | actives 0.02% (n = 65,000) | AID 774;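 active = single-dose screening hits from any of four coupled enzyme assays that gave an IC50 when retested across doses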;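 also: the DPM-DC format reads NADH fluorescence rather than 340 nm absorbance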
M1 antag conf = M1 muscarinic receptor (rat) antagonism, confirmed. shares compounds with M1 antagonist. CHO-M1 cells, Fluo-4 calcium, ACh EC80 antagonism; hits give low values. calcium response (max-min fluorescence) at 10 µM. actives 43% (n = 1,700);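 active = calcium response below the same-plate mean of wells given acetylcholine alone at its 80%-effect dose, minus 3 SD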;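 also: raw fluorescence intensity difference in arbitrary instrument units and not normalized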
mGluR4 antag = acts on human mGluR4 in M1 antagonist selectivity test | actives 0.9% (n = 1,700) | shares compounds with M1 antagonist | fluorescence response (max-min) at 10 µM | CHO-mGluR4 calcium flux, Fluo-4 fluorescence, glutamate EC80; hits give low values;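 active = fluorescence response below the plate's average for near-maximal glutamate wells, less 3 SD of those wells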;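 also: raw unnormalized fluorescence span taken in the window right after glutamate addition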
* hit, by the source's call.

Screening COC(=O)COc1ccc(S(=O)(=O)Nc2ccc(NC(C)=O)cc2)cc1C returned M1 agonist 0.46, Fluor 339 460 1.1, A340 absorber 1.1, M1 antagonist -3.1*, Htt clearance -20, NADH enzymes 0%, M1 antag conf 611 and mGluR4 antag 241.
`CN(C)C(=O)CSc1nnc(-c2cc(-c3cccs3)nc3ccccc23)o1` gave M1 agonist 1.5, Fluor 339 460 4.9*, A340 absorber 1, M1 antagonist -3.7*, Htt clearance -63, NADH enzymes 10%, M1 antag conf 565 and mGluR4 antag 207.
For Cc1nnc(C)n1N1C(=O)c2cccc3cccc(c23)C1=O the results were M1 agonist 0.5, Fluor 339 460 1.5, A340 absorber 1.1, M1 antagonist -0.7 and NADH enzymes 7%.
COc1ccc(C(=O)C(CN2CCCC2)c2ccccc2)cc1 (configuration not stated) was read as M1 agonist 0.00053, Fluor 339 460 1.1, A340 absorber 1.1, M1 antagonist -7.4*, NADH enzymes 7%, M1 antag conf 239* and mGluR4 antag 240.
COCCN1CN=C(Nc2nc3ccccc3s2)NC1 was read as M1 agonist 0.23, Fluor 339 460 1.1, A340 absorber 1.1, M1 antagonist 0.11, Htt clearance -12 and NADH enzymes 2%.
CCCn1c(=N)c(C(=O)NCc2ccc3c(c2)OCO3)cc2c(=O)n3cccc(C)c3nc21 was read as M1 agonist 2.6, Fluor 339 460 2.1*, A340 absorber 1.1, M1 antagonist -10*, Htt clearance 9, NADH enzymes 10%, M1 antag conf 54* and mGluR4 antag 240.
Cn1nc(C(=O)NCC2CCCO2)c2ccccc2c1=O (configuration not stated) was read as M1 agonist -0.75, Fluor 339 460 1.1, A340 absorber 1, M1 antagonist -0.13, Htt clearance 22 and NADH enzymes 7%.
For CCN(CC)c1ccc(C2C(C(=O)Nc3ccccn3)=C(C)NC3=C2C(=O)CC(C)(C)C3)cc1 (configuration not stated) the results were M1 agonist 0.52, Fluor 339 460 1.6, A340 absorber 1.1, M1 antagonist -0.038, Htt clearance -34 and NADH enzymes 6%.
Screening Cc1onc(-c2c(F)cccc2Cl)c1C(=O)Nc1nnc(C2CC2)s1 returned M1 agonist 1.1, Fluor 339 460 1, A340 absorber 1, M1 antagonist -4.1*, Htt clearance -17, NADH enzymes 6%, M1 antag conf 481* and mGluR4 antag 223.
Screening COc1ccccc1-c1c(C)nn2c(N3CCCCCC3)cc(C)nc12 returned M1 agonist -0.44, Fluor 339 460 1.5, A340 absorber 1.1, M1 antagonist -2.5*, NADH enzymes 9%, M1 antag conf 624 and mGluR4 antag 207.
Screening CCCc1nnc(NC(=O)CCC(=O)N2CCCCCC2)s1 returned M1 agonist -0.81, Fluor 339 460 1, A340 absorber 1, M1 antagonist -0.0049 and NADH enzymes 7%.
Screening CCOC(=O)c1ccc(COC(=O)c2cc3ccccc3oc2=O)o1 returned M1 agonist 0.083, Fluor 339 460 1.4, A340 absorber 1, M1 antagonist -2.4*, NADH enzymes 6%, M1 antag conf 473* and mGluR4 antag 206.
For CC1(C)CC2CC(C)(CN2c2ncnc3ccccc23)C1 (configuration not stated) the results were M1 agonist -0.38, Fluor 339 460 1.1, A340 absorber 1.1, M1 antagonist -2.2*, NADH enzymes 5%, M1 antag conf 516 and mGluR4 antag 251.
`CC(C)(C)OCC(NC(=O)C(CC(N)=O)NC(=O)OC(C)(C)C)C(=O)OC(C)(C)C` (configuration not stated) gave M1 agonist -0.71, Fluor 339 460 1.1, A340 absorber 1, M1 antagonist 0.99 and NADH enzymes 3%.
For CC1CCCC(C)N1CC(O)COc1ccc(Cl)cc1 (configuration not stated) the results were M1 agonist -0.12, Fluor 339 460 0.99, A340 absorber 0.99, M1 antagonist -3.2*, Htt clearance -40, NADH enzymes 6%, M1 antag conf 501* and mGluR4 antag 224.
CCN1C(=Nc2ccc(Cl)cc2)SC/C1=C\C(=O)OC was read as M1 agonist -0.37, Fluor 339 460 1.1, A340 absorber 1, M1 antagonist 0.83 and NADH enzymes 2%.
`Cc1ccc(OC(=O)CCc2c(C)nc3ncnn3c2C)cc1` gave M1 agonist 0.47, Fluor 339 460 1.1, A340 absorber 0.99, M1 antagonist 0.026, Htt clearance 35 and NADH enzymes 2%.
CCOC(=O)c1ccc(NC(=O)NCCN2CCCCC2)cc1 was read as M1 agonist -0.067, Fluor 339 460 1.1, A340 absorber 1, M1 antagonist -3.4*, NADH enzymes 2%, M1 antag conf 512 and mGluR4 antag 216.
Screening Brc1cccc(-c2cnc3n2CCCCC3)c1 returned M1 agonist -0.59, Fluor 339 460 1, A340 absorber 0.97, M1 antagonist -12*, NADH enzymes 2%, M1 antag conf 81* and mGluR4 antag 177.
Screening Cc1noc(C)c1COC(=O)c1cccnc1SCC(=O)Nc1ccc2c(c1)OCO2 returned M1 agonist -1.6, Fluor 339 460 1.1, A340 absorber 1, M1 antagonist -6.2*, Htt clearance -16, NADH enzymes 7%, M1 antag conf 132* and mGluR4 antag 242.
For COCCn1c(SCC(=O)Nc2ccc(S(=O)(=O)N3CCOCC3)cc2)nc2ccccc21 the results were M1 agonist -0.34, Fluor 339 460 1.1, A340 absorber 1.1, M1 antagonist -7.6*, NADH enzymes 2%, M1 antag conf 348* and mGluR4 antag 270.
`CCN1CCN(CCCOc2ccc(-c3ccccc3)cc2)CC1` gave M1 agonist -0.72, Fluor 339 460 1.1, A340 absorber 1, M1 antagonist -3.5*, Htt clearance 35, NADH enzymes 3%, M1 antag conf 197* and mGluR4 antag 256.
CCN(CC)C(=O)Sc1cccc2cccnc12 was read as M1 agonist 0.19, Fluor 339 460 1.2, A340 absorber 0.98, M1 antagonist 0.26, Htt clearance -65 and NADH enzymes 1%.
Screening COc1cc2c(cc1OC)CN(Cc1ccc(OC)c(C)c1OC)CC2 returned M1 agonist -1.8, Fluor 339 460 1.1, A340 absorber 1.1, M1 antagonist -3.4*, NADH enzymes 15%, M1 antag conf 406* and mGluR4 antag 274.
